Measured values reported in PubChem BioAssay (NCI).
This is part of a sample that, as a whole, favours compounds with a hit. Of some 79,000 tested, about 15% had one in any assay. Activity calls are given as the source filed them. Cut-off read from the data, not from the text of the source: active = growth inhibition above about 70%; inactive = the rest.

Legend:
[1] = NCI Yeast Anticancer Drug Screen. Data for the rad52 strain (AID 147);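 note: 0% = growth of vehicle-treated control cultures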; details: S. cerevisiae rad52 mutant growth inhibition, active compounds read high
Method in brief: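 Compounds are applied to a genetically defined yeast strain lacking normal DNA damage repair, and inhibition of growth is expressed relative to cultures given vehicle only.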

[2] = NCI Yeast Anticancer Drug Screen. Data for the wt1 strain (AID 149);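 note: 0% = growth of vehicle-treated wt1 cultures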; details: S. cerevisiae wt1 strain (SPY 50644) growth inhibition, active compounds read high
Method in brief: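 Growth inhibition read against vehicle controls after compound exposure of the wt1 yeast strain.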

[3] = NCI Yeast Anticancer Drug Screen. Data for the rad50EPP+ strain (AID 151);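 note: 0% = growth of vehicle-treated control cultures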; details: S. cerevisiae rad50 mutant strain, active compounds read high
Method in brief: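 Compounds were applied to the rad50EPP+ yeast strain, which bears a defined DNA repair alteration, and growth inhibition was determined relative to vehicle-treated cultures.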

[4] = NCI Yeast Anticancer Drug Screen. Data for the rad50 strain (AID 155);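 note: 0% = growth of vehicle-only cultures of the same strain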; details: S. cerevisiae rad50 strain growth inhibition, active compounds read high
Method in brief: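 Readout: growth inhibition relative to vehicle-treated cultures. Compound exposure was carried out in a genetically defined yeast strain deficient in DNA damage repair.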

[5] = NCI Yeast Anticancer Drug Screen. Data for the mec2-1 strain (AID 157); details: S. cerevisiae mec2-1 strain, active compounds read high
Method in brief: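 Strain: mec2-1 (DNA repair/cell cycle alteration). Compound exposure, then growth measured; inhibition expressed relative to vehicle.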

[6] = NCI Yeast Anticancer Drug Screen. Data for the rad14 strain (AID 159);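 note: 0% = growth of vehicle-treated control cultures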; details: S. cerevisiae rad14 strain growth inhibition, active compounds read high
Method in brief: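 Growth inhibition vs vehicle controls; genetically altered yeast strain (DNA damage repair defect) treated with test compounds.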

[7] = NCI Yeast Anticancer Drug Screen. Data for the sgs1 mgt1 strain (AID 161);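 note: 0% = growth of cultures given vehicle only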; details: S. cerevisiae sgs1 mgt1 strain, active compounds read high
Method in brief: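 Genetically altered yeast, compound exposure, growth inhibition relative to vehicle.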

[8] = NCI Yeast Anticancer Drug Screen. Data for the CLN2oe strain (AID 163);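 note: 0% = growth of vehicle-only control cultures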; details: S. cerevisiae CLN2oe strain, active compounds read high
Method in brief: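 Growth of a genetically modified yeast strain is measured after compound exposure and compared with cultures given vehicle alone.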

[9] = NCI Yeast Anticancer Drug Screen. Data for the cln2 rad14 strain (AID 165);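 note: 0% = growth equal to vehicle treated cultures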; details: S. cerevisiae cln2 rad14 strain, active compounds read high
Method in brief: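 Compounds are applied to the cln2 rad14 yeast strain, and growth is then compared with that of vehicle-treated cultures to give inhibition.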

[10] = NCI Yeast Anticancer Drug Screen. Data for the bub3 strain (AID 167); details: S. cerevisiae bub3 mutant strain, active compounds read high
Method in brief: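 Readout: yeast growth inhibition, expressed relative to vehicle-only wells. The test organism is a mutant strain from a panel with lesions in DNA repair or checkpoint genes.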

[11] = NCI Yeast Anticancer Drug Screen. Data for the wt2 strain (AID 169);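 note: 0% = growth of vehicle-treated yeast cultures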; details: S. cerevisiae wt2 strain growth inhibition, active compounds read high
Method in brief: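 This strain belongs to a panel of yeast strains with defined genetic alterations in DNA damage repair or cell cycle control. Compounds are applied, and growth inhibition is measured against vehicle-treated cultures.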

[12] = NCI Yeast Anticancer Drug Screen. Data for the mlh1 strain (AID 171);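 note: 0% = growth of vehicle-treated control cultures of the same strain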; details: S. cerevisiae mlh1 strain growth inhibition, active compounds read high
Method in brief: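 Growth of the mutant yeast strain after compound exposure, expressed as inhibition relative to vehicle-only controls.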

[13] = NCI Yeast Anticancer Drug Screen. Data for the sgs1 strain (AID 173);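 note: 0% = growth of vehicle-only control cultures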; details: S. cerevisiae sgs1 mutant, active compounds read high
Method in brief: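 Growth of a yeast strain bearing a defined genetic alteration is measured after compound treatment. Inhibition is expressed relative to vehicle-only controls.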

[14] = NCI Yeast Anticancer Drug Screen. Data for the mlh1 rad18 strain (AID 175); details: S. cerevisiae mlh1 rad18 strain growth inhibition, active compounds read high
Method in brief: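 Read-out is yeast growth inhibition, calculated against vehicle-only controls. The compound was applied to a strain engineered with DNA damage repair alterations.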

[15] = NCI Yeast Anticancer Drug Screen. Data for the rad18 strain (AID 177); details: S. cerevisiae rad18 mutant growth inhibition, active compounds read high
Method in brief: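 Growth of the mutant yeast strain after compound exposure, normalised to vehicle-only cultures.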

[16] = at 5.0 µM (retest, dose inferred, filed as 0.5)
[17] = at 50.0 µM (retest, dose inferred, filed as 5.0)

Measured: growth inhibition

O=C(O)CCCc1cc(I)c(N(CCCl)CCCl)c(I)c1
inactive: [1]; at 1.2 µM -18% | [1]; at 3.7 µM -35% | [1]; at 11.0 µM -14% | [2]; at 1.2 µM -59% | [2]; at 3.7 µM -53% | [2]; at 11.0 µM -59% | [2]; at 33.0 µM 68% | [3]; at 1.2 µM -25% | [3]; at 3.7 µM -15% | [3]; at 11.0 µM -27% | [3]; at 33.0 µM -23% | [3]; at 100.0 µM -33% | [4]; at 1.2 µM -60% | [4]; at 3.7 µM -55% | [4]; [16] 41% | [4]; at 11.0 µM -35% | [4]; at 33.0 µM 45% | [4]; at 50.0 µM 37.9% | [5]; at 1.2 µM -77% | [5]; at 3.7 µM -73% | [5]; [16] 11% | [5]; at 11.0 µM -36% | [5]; at 33.0 µM 60% | [5]; at 50.0 µM 69.1% | [6]; at 1.2 µM -59% | [6]; at 3.7 µM -59% | [6]; at 11.0 µM -26% | [6]; at 33.0 µM 37% | [7]; [16] 50% | [7]; at 50.0 µM 46.2% | [8]; at 1.2 µM -13% | [8]; at 3.7 µM -23% | [8]; at 11.0 µM -13% | [9]; [16] 45% | [9]; at 50.0 µM 53.5% | [10]; at 1.2 µM -58% | [10]; at 3.7 µM -37% | [10]; [16] 51% | [10]; at 11.0 µM -60% | [10]; at 50.0 µM 48% | [11]; at 1.2 µM -13% | [11]; at 3.7 µM -14% | [11]; at 11.0 µM -19% | [12]; at 1.2 µM -50% | [12]; at 3.7 µM -29% | [12]; at 11.0 µM -38% | [13]; at 1.2 µM -40% | [13]; at 3.7 µM -46% | [13]; at 11.0 µM -24% | [14]; [16] 25% | [14]; at 50.0 µM 69.3% | [15]; at 1.2 µM -63% | [15]; at 3.7 µM -50% | [15]; at 11.0 µM -13%
active: [1]; at 33.0 µM 75% | [1]; at 100.0 µM 96% | [2]; at 100.0 µM 98% | [4]; [17] 98% | [4]; at 100.0 µM 94% | [5]; [17] 99% | [5]; at 100.0 µM 95% | [6]; at 100.0 µM 95% | [7]; [17] 99% | [8]; at 33.0 µM 87% | [8]; at 100.0 µM 97% | [9]; [17] 98% | [10]; at 33.0 µM 73% | [10]; [17] 97% | [10]; at 100.0 µM 94% | [11]; at 33.0 µM 91% | [11]; at 100.0 µM 97% | [12]; at 33.0 µM 85% | [12]; at 100.0 µM 95% | [13]; at 33.0 µM 88% | [13]; at 100.0 µM 96% | [14]; [17] 98% | [15]; at 33.0 µM 76% | [15]; at 100.0 µM 93%
